# Experimental data reported in PubChem BioAssay (Tox21).
# Inconclusive results are not listed. Where a call stands in place of a potency, no number is given. Active and inactive are the calls of the source. Unless noted, calls come from the whole dose curve; as a rule, active = well fitted curve in the direction sought with a large enough effect in the repeat runs; inconclusive = weak or mixed curves; inactive = no such curve, though single readings can be large; an effect the other way counts as inactive or inconclusive.
# How the values were obtained:
# [1] = qHTS assay to identify small molecule that activate the aryl hydrocarbon receptor (AhR) signaling pathway - cell viability counter screen (AID 743086); note: nearly all actives have a fitted effect of over 45% in size; note: potency is the fitted concentration of half-maximal effect
# How it was run: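 HepG2-AhR-luc (HG2L7.5c1) cells, 4000/well, were preincubated 5 h at 37C, exposed to compound in qHTS format for 24 hr at 37C, then given CellTiter-Fluor for 30 min; viability was read as fluorescence in the reporter wells.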
# [2] = qHTS assay to identify small molecule antagonists of the peroxisome proliferator-activated receptor gamma (PPARg) signaling pathway - cell viability counter screen (AID 743194); note: nearly all actives have a fitted effect of over 55% in size; note: potency is the fitted concentration of half-maximal effect
# How it was run: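 PPARg-UAS-bla HEK293H cells were plated, rested 5 h at 37 C, then treated with compounds plus rosiglitazone (50 nM final) for 17 h at 37 C; viability was then read by CellTiter-Glo luminescence after 30 min at room temperature.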
# [3] = qHTS assay for small molecule agonists of the antioxidant response element (ARE) signaling pathway (AID 743202; active = well fitted activation curve with a large enough effect in the signal ratio in the repeat runs, not every such curve was filed as active; the % refers to the signal ratio)
# How it was run: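 Compounds delivered in DMSO to ARE-bla HepG2 cells (2,000 cells/well, pre-incubated 5 h) and left 16 h at 37 C. LiveBLAzer B/G FRET substrate then added for 2 h at RT before fluorescence reading.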
# [4] = qHTS assay for small molecule agonists of the antioxidant response element (ARE) signaling pathway - cell viability counter screen (AID 743203; calls by dose curve; note: nearly all actives have a fitted effect of over 55% in size; note: potency is the fitted concentration of half-maximal effect)
# How it was run: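 Seeded at 2,000 cells/well, ARE-bla HepG2 cells were incubated 5 hrs before compound addition. After 16 hrs of treatment at 37C with 5% CO2, CellTiter-Glo reagent was added and luminescence read 30 min later.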
# [5] = qHTS assay for small molecule activators of the heat shock response signaling pathway - cell viability counter screen (AID 743209); note: nearly all actives have a fitted effect of over 50% in size; note: potency is the fitted concentration of half-maximal effect
# How it was run: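 First, HSE-bla HeLa cells were seeded at 1500 cells/well and kept overnight at 37 C. Next, compounds were pinned in and incubated 5 h. After the FRET substrate step, CellTiter-Glo was added and luminescence read 30 min later.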
# [6] = qHTS assay for small molecule activators of the heat shock response signaling pathway (AID 743210; active = well fitted activation curve with a large enough effect in the signal ratio in the repeat runs, with a control signal flat, not every such curve was filed as active; the % refers to the signal ratio;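 note: HeLa cells with beta-lactamase reporter driven by heat shock elements; series mostly up to about 63 µM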)
# How it was run: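 Reporter gene assay: HeLa cells stably bearing an HSE-bla construct, compound treatment 5 h at 37 C, LiveBLAzer substrate 2.5 h at RT, fluorescence intensity.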
# [7] = qHTS assay to identify small molecule agonists of the peroxisome proliferator-activated receptor delta (PPARd) signaling pathway - cell viability counter screen (AID 743211); note: nearly all actives have a fitted effect of over 55% in size; note: potency is the fitted concentration of half-maximal effect
# How it was run: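 Viability was measured as CellTiter-Glo luminescence (30 min, room temperature) in the same wells as the beta-lactamase readout. GeneBLAzer PPARd UAS-bla HEK293H cells received compound after 5 h plating and were incubated 17 h at 37 C.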
# [8] = qHTS assay to identify small molecule antagonists of the peroxisome proliferator-activated receptor delta (PPARd) signaling pathway - cell viability counter screen (AID 743213); note: nearly all actives have a fitted effect of over 50% in size; note: potency is the fitted concentration of half-maximal effect
# How it was run: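 Agonist-stimulated (L165041, 300 nM final) HEK293H PPARd UAS-bla cells are exposed to compounds for 17 h at 37 C, and ATP-based luminescence (CellTiter-Glo) from the same wells reports cytotoxicity.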
# [9] = target: Bile acid receptor (Homo sapiens) (UniProt Q96RI1); test: qHTS assay to identify small molecule antagonists of the farnesoid-X-receptor (FXR) signaling pathway (AID 743217; active = well fitted inhibition curve with a large enough effect in the signal ratio in the repeat runs, not every such curve was filed as active; the % refers to the signal ratio)
# How it was run: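 Antagonist mode against 50 uM (final) chenodeoxycholic acid stimulation in FXR-bla HEK 293T cells, 16 h at 37 °C. Inhibition detected as reduced beta-lactamase activity via LiveBLAzer B/G FRET fluorescence after 2 h at room temperature.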
# [10] = qHTS assay to identify small molecule agonists of the farnesoid-X-receptor (FXR) signaling pathway - cell viability counter screen (AID 743218); note: nearly all actives have a fitted effect of over 45% in size
# How it was run: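 Cytotoxicity counter-screen run in parallel, same wells: FXR-UAS-bla HEK 293T cells dosed 16 h at 37 C, viability read by CellTiter-Glo luminescence after 30 min at room temperature.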
# [11] = target: Bile acid receptor (Homo sapiens) (UniProt Q96RI1); test: qHTS assay to identify small molecule agonists of the farnesoid-X-receptor (FXR) signaling pathway (AID 743220; active = well fitted activation curve with a large enough effect in the signal ratio in the repeat runs, not every such curve was filed as active; the % refers to the signal ratio)
# How it was run: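 Beta-lactamase reporter under UAS control in GeneBLAzer FXR HEK 293T cells (5000/well) measured with LiveBLAzer FRET substrate after 2 h at room temperature. Compound exposure lasted 16 h at 37C.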
# [12] = qHTS assay to identify small molecule antagonists of the farnesoid-X-receptor (FXR) signaling pathway - cell viability counter screen (AID 743221; active = well fitted cell-killing curve with a large enough effect in the repeat runs, not every such curve was filed as active; note: nearly all actives have a fitted effect of over 50% in size; note: potency is the fitted concentration of half-maximal effect)
# How it was run: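 Cytotoxicity counter screen run in the FXR-bla reporter wells: HEK 293T cells exposed to compound with 50 uM (final) chenodeoxycholic acid for 16 h, 37 C, then viability measured by CellTiter-Glo luminescence after 30 min, room temperature.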
# [13] = target: Aryl hydrocarbon receptor (Homo sapiens) (UniProt P35869); test: qHTS assay to identify small molecule that activate the aryl hydrocarbon receptor (AhR) signaling pathway (AID 743085);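 note: HG2L7.5c1 human HepG2 liver cells with stably integrated DRE-driven firefly reporter; series mostly up to about 70 µM; nearly all actives have a fitted effect of over 15% in size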
# How it was run: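 Luminescence (ONE-Glo) from a dioxin-responsive-element luciferase reporter in HG2L7.5c1 HepG2 cells after 24 hr compound exposure at 37C; viability measured by CellTiter-Fluor fluorescence beforehand.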
# [14] = target: Peroxisome proliferator-activated receptor gamma (Homo sapiens) (UniProt P37231); test: qHTS assay to identify small molecule agonists of the peroxisome proliferator-activated receptor gamma (PPARg) signaling pathway (AID 743094; active = well fitted activation curve with a large enough effect in the signal ratio in the repeat runs, not every such curve was filed as active; the % refers to the signal ratio)
# How it was run: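 Quantitative HTS agonist mode: stable HEK293H line with UAS-beta-lactamase reporter under PPARg control, 17 h compound exposure at 37C, fluorescence after 1 h FRET substrate loading at room temperature.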
# [15] = target: Peroxisome proliferator-activated receptor delta (Homo sapiens) (UniProt Q03181); test: qHTS assay to identify small molecule agonists of the peroxisome proliferator-activated receptor delta (PPARd) signaling pathway (AID 743212; calls by dose curve)
# How it was run: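 A PPARd-bla HEK293H line with beta-lactamase under an Upstream Activator Sequence is treated with compounds at 37 C. Substrate loading for 2 h at room temperature precedes the fluorescence measurement.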
# [16] = target: Vitamin D3 receptor (Homo sapiens) (UniProt P11473); test: qHTS assay to identify small molecule agonists of the vitamin D receptor (VDR) signaling pathway (AID 743222; calls by dose curve)
# How it was run: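 Quantitative HTS agonist-mode screen: compounds in DMSO were pin-transferred onto VDR-bla cells and incubated 16 h at 37C, 5% CO2. Reporter activity was detected with LiveBLAzer B/G FRET substrate after 2 h at room temperature.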
# [17] = target: Vitamin D3 receptor (Homo sapiens) (UniProt P11473); test: qHTS assay to identify small molecule antagonists of the vitamin D receptor (VDR) signaling pathway (AID 743223; active = well fitted inhibition curve with a large enough effect in the signal ratio in the repeat runs, not every such curve was filed as active; the % refers to the signal ratio)
# How it was run: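 Antagonist mode: compound added to VDR-bla cells alongside agonist 1alpha,25-dihydroxyvitamin D3 (3 nM final), incubation 16 h at 37C. Read-out is LiveBLAzer FRET fluorescence, 2 h at room temperature.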
# [18] = target: Peroxisome proliferator-activated receptor delta (Homo sapiens) (UniProt Q03181); test: qHTS assay to identify small molecule antagonists of the peroxisome proliferator-activated receptor delta (PPARd) signaling pathway (AID 743215; active = well fitted inhibition curve with a large enough effect in the signal ratio in the repeat runs, not every such curve was filed as active; the % refers to the signal ratio; note: series mostly up to about 62 µM)
# How it was run: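 Inhibition of L165041-driven (300 nM final) PPARd signaling is scored in HEK293H UAS-bla cells. Exposure lasts 17 h at 37 C; beta-lactamase activity is then read by FRET substrate fluorescence after 2 h at room temperature.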
# [19] = target: Peroxisome proliferator-activated receptor gamma (Homo sapiens) (UniProt P37231); test: qHTS assay to identify small molecule antagonists of the peroxisome proliferator-activated receptor gamma (PPARg) signaling pathway (AID 743191; calls by dose curve; note: series mostly up to about 63 µM; nearly all actives have a fitted effect of over 30% in size)
# How it was run: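 GeneBLAzer PPARg UAS-bla HEK293H cells carrying a UAS-driven beta-lactamase reporter were plated at 3000 cells/well, preincubated 5 h at 37C, then given compound for 17 h at 37C; LiveBLAzer B/G FRET substrate was read after 1 h at room temperature.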
# [20] = qHTS assay to identify aromatase inhibitors - cell viability counter screen (AID 743084);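 note: cells stimulated with testosterone during compound exposure; nearly all actives have a fitted effect of over 55% in size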; note: potency is the fitted concentration of half-maximal effect
# Chain of Peroxisome proliferator-activated receptor gamma (Homo sapiens) (P37231 whole entry, looked up): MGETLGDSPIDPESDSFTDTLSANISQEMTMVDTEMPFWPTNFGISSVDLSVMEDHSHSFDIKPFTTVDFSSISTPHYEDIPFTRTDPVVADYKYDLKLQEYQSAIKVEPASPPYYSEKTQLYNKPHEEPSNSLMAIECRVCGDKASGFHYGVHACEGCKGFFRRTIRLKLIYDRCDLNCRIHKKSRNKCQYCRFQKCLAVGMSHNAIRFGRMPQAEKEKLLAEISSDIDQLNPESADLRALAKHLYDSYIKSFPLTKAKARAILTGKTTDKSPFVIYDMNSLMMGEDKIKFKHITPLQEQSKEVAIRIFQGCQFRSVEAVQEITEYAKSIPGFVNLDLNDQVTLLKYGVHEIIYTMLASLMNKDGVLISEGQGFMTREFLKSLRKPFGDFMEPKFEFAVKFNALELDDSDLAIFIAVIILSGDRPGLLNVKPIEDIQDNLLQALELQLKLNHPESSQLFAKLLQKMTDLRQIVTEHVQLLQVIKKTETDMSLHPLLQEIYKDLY
# Chain of Bile acid receptor (Homo sapiens) (Q96RI1 whole entry, looked up): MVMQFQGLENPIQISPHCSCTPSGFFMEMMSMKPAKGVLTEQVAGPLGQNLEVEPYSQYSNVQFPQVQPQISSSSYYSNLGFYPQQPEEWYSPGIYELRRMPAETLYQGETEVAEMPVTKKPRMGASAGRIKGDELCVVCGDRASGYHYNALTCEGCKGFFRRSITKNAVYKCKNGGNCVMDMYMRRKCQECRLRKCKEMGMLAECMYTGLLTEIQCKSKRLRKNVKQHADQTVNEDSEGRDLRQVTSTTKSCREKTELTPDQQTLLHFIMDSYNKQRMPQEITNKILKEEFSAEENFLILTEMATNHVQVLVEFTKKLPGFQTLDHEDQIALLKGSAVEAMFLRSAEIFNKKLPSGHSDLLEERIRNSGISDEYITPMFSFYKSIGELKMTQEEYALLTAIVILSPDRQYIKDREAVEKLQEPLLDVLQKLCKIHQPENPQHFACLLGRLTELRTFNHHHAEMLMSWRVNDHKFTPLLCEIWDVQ
# Chain of Aryl hydrocarbon receptor (Homo sapiens) (P35869 whole entry, looked up): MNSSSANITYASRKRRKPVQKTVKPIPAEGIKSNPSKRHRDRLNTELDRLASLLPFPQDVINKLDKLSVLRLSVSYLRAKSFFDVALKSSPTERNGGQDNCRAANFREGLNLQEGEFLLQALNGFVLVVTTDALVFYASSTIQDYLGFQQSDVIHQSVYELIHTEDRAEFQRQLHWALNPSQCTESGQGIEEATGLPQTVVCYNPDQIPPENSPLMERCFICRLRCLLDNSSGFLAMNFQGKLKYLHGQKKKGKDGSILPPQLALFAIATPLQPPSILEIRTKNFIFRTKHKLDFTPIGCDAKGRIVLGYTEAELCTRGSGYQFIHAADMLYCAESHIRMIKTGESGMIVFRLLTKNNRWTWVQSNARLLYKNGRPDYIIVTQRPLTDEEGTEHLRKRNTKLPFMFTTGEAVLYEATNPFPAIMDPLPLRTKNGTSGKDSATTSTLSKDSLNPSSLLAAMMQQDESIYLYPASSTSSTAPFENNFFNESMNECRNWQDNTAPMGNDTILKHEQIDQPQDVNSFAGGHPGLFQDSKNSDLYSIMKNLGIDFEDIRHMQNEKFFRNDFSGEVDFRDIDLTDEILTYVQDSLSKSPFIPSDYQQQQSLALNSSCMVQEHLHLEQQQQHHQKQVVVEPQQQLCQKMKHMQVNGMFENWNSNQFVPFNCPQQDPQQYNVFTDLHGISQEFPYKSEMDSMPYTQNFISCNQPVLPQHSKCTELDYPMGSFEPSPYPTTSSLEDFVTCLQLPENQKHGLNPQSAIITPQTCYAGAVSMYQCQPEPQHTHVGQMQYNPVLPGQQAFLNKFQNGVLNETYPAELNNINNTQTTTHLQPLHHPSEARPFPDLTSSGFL
# Chain of Vitamin D3 receptor (Homo sapiens) (P11473 whole entry, looked up): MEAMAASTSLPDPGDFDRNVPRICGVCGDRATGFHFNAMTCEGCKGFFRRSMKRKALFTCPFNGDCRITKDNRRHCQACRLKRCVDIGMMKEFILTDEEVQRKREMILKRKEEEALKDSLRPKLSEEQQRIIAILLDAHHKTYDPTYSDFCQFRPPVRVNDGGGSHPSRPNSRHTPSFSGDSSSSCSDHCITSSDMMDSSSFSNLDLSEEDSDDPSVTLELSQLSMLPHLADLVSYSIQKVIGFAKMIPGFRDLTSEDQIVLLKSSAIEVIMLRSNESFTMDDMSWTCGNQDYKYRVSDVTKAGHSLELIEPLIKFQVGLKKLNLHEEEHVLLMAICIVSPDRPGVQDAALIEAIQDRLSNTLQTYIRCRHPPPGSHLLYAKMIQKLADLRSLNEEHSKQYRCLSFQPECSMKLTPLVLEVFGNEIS
# Chain of Peroxisome proliferator-activated receptor delta (Homo sapiens) (Q03181 whole entry, looked up): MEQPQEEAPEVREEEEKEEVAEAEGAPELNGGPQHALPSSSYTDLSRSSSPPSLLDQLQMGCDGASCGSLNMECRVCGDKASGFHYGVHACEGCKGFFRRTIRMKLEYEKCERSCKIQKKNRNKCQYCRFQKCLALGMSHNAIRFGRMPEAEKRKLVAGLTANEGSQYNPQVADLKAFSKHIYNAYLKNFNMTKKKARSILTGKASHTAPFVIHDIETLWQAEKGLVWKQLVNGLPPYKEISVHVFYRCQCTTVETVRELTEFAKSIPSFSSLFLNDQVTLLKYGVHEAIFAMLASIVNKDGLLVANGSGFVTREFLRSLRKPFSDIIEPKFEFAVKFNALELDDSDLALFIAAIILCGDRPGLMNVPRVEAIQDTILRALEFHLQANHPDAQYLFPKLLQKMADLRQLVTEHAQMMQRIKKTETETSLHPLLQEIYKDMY
Compound,Potency [1],Potency [2],Potency [3],Potency [4],Potency [5],outcome [6],Potency [7],Potency [8],outcome [9],Potency [10],outcome [11],Potency [12],Potency [13],Potency [14],outcome [15],outcome [16],Potency [17],outcome [18],Potency [19],Potency [20]
CC1CCc2cc(F)cc3c(=O)c(C(=O)O)cn1c23 (stereo unspecified),inactive,inactive,inactive,inactive,inactive,inactive,inactive,inactive,inactive,inactive,inactive,inactive,,,,,,,,
CC(C)(C)c1cc(O)c(C(C)(C)C)cc1O,inactive,,,,inactive,inactive,,inactive,,,,inactive,inactive,inactive,inactive,inactive,inactive,,,
Nc1ccc(C(=O)N2CC3CC(CN(Cc4ccccc4)C3)C2)cc1,,inactive,inactive,inactive,inactive,,inactive,inactive,,,inactive,,,,,inactive,,inactive,,
CC[C@@H]1C[C@H](N(Cc2cc(C(F)(F)F)cc(C(F)(F)F)c2)C(C)=O)c2cc(C(F)(F)F)ccc2N1C(=O)OC(C)C,inactive,inactive,,inactive,inactive,inactive,inactive,,,inactive,,inactive,,inactive,,inactive,inactive,inactive,inactive,
NC(N)=NN=C(/C=C/c1ccc([N+](=O)[O-])o1)/C=C/c1ccc([N+](=O)[O-])o1,7.5 µM (active),2.11 µM (active),,5.96 µM (active),5.31 µM (active),,9.44 µM (active),9.44 µM (active),,,,23.7 µM (active),,,,,,,,5.31 µM (active)
C=CC(C)(CCC=C(C)C)OC(=O)c1ccccc1 (stereo unspecified),inactive,inactive,inactive,inactive,,,inactive,inactive,,inactive,inactive,inactive,,,,,,,,
COC(Cc1ccccc1)OC,inactive,inactive,inactive,inactive,inactive,inactive,inactive,inactive,,,,inactive,inactive,inactive,,inactive,inactive,,inactive,
Cc1ccccn1,inactive,inactive,inactive,inactive,inactive,inactive,inactive,inactive,,inactive,inactive,inactive,,,,inactive,inactive,,,inactive
O=CNc1ccccc1,inactive,inactive,inactive,inactive,inactive,inactive,inactive,inactive,,inactive,inactive,inactive,inactive,inactive,inactive,inactive,inactive,inactive,,
CCCCCOC(=O)c1ccc(O)cc1,inactive,inactive,,inactive,inactive,,,inactive,,,inactive,inactive,inactive,inactive,,inactive,,inactive,,
Cc1cc(NC(=O)C(=O)O)cc(C)c1Oc1ccc(O)c2c1CCC2,inactive,,inactive,inactive,inactive,inactive,inactive,inactive,inactive,,inactive,inactive,,,inactive,inactive,,,,
O=S1(=O)N=C(O)c2ccccc21,inactive,inactive,inactive,inactive,inactive,,inactive,inactive,,inactive,,inactive,,,,,,,,inactive
Oc1ccc(Cc2ccccc2)cc1,inactive,inactive,,inactive,inactive,,,inactive,,inactive,,,,,,inactive,,inactive,,
CC[C@]12CCCN3CCc4c(n(c5ccccc45)C(=O)C1)[C@@H]32,,inactive,inactive,inactive,inactive,inactive,inactive,inactive,,,,inactive,,inactive,inactive,,,inactive,,inactive
CC(C)c1cccc(C(C)C)c1NC(=O)NS(=O)(=O)c1cc(C(C)(C)O)co1,,inactive,,inactive,inactive,inactive,inactive,inactive,,inactive,inactive,inactive,,,inactive,inactive,,inactive,,
COc1cc(C(C)(C)C)c(O)c(C(C)(C)C)c1,inactive,inactive,inactive,inactive,inactive,inactive,inactive,inactive,,inactive,inactive,inactive,,inactive,inactive,inactive,inactive,inactive,,
CC(=O)N(CC(=O)N(C)C)c1ccccc1,,inactive,,inactive,inactive,inactive,inactive,inactive,,,inactive,inactive,,,inactive,inactive,inactive,inactive,,
Nc1cnn([C@@H]2O[C@H](CO)[C@@H](O)[C@H]2O)c(=O)n1,inactive,inactive,inactive,inactive,inactive,inactive,inactive,,,,inactive,inactive,,,,inactive,inactive,inactive,,
